From PubChem
NS1 function inh – qHTS Assay for Inhibitors of Influenza NS1 Protein Function. Potency, µM (doses to about 46.1 µM), inactives show top-dose activity, positive = more growth. 270,000 tested, 0.4% active; note: actives are rising curves; nearly all actives have a fitted effect of over 50% in size
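A cell-based growth assay was used: compounds that relieve NS1-induced slow growth of budding yeast raise OD600. Assay medium was yeast nitrogen base with ammonium sulphate and -URA supplement, pH 6.0, with 2% galactose.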
Pf growth 96h – Primary qHTS for delayed death inhibitors of the malarial parasite plastid, 96 hour incubation. P. falciparum luciferase reporter growth, 96 h. Potency, µM (titrated, usually from 28.7 µM), inactives show at the top dose activity change, negative = inhibition, usual class: inhibitors. 320,000 tested, 6.9% active; active = well fitted inhibition curve with a large enough effect; inconclusive = small, poorly fitted or top-dose-only effect, or another doubt; inactive = no such curve, though single readings can be large or run the other way; note: % is set by controls: 0 for no effect and ±100 for the full control effect
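Erythrocytes infected with luciferase-expressing P. falciparum were dispensed at 2% hematocrit and 0.05% parasitemia (final), then incubated with compounds 96 hours at 37 C in 5% CO2. Luminescence after detection reagent addition reported growth.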
Pf growth 48h – Primary qHTS for delayed death inhibitors of the malarial parasite plastid, 48 hour incubation; Potency, µM (top dose mostly 28.7 µM), for inactives: top-dose activity change, negative = inhibition, hits mostly inhibitors; AID 504832, 2011; 310,000 tested, 5.9% active; P. falciparum luciferase growth in erythrocytes, 48 h; active = well fitted inhibition curve with a large enough effect; inconclusive = small, poorly fitted or top-dose-only effect, or another doubt; inactive = no such curve, though single readings can be large or run the other way; note: % is set by controls: 0 for no effect and ±100 for the full control effect
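Luciferase-expressing parasites in RBCs, 2% Hct / 0.1% parasitemia final; RPMI 1640 + 0.5% Albumax; 37 C, 5% CO2, one generation; luminescence read-out, lower signal = inhibition.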
SARS PLpro yeast – qHTS of Yeast-based Assay for SARS-CoV PLP | S. cerevisiae expressing SARS-CoV PLpro, growth rescue | Potency, µM (series often up to 32.9 µM), inactives show top-dose activity, positive = growth rescue, hits mostly activators | 330,000 tested, 0.19% active | AID 485353, 2010; note: 0% is about no effect; nearly all actives have a fitted effect of over 55% in size
RE007 growth inh – qHTS Assay for Inhibitors of the HIV-1 protein Vpr. 360,000 tested, 0.21% active. Potency, µM (series often up to 92.2 µM), for the others: at the top dose activity change, negative = less growth, usual class: inhibitors. AID 651644, 2012. S. pombe RE007 Vpr strain, BacTiter-Glo ATP luminescence, 24 h; active = well fitted falling curve with a large enough effect; inconclusive = small, poorly fitted or top-dose-only effect; inactive = no such curve, though single readings can be large or run the other way; note: % is set by controls: 0 for no effect and ±100 for the full control effect; nearly all actives have a fitted effect of over 50% in size
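Fission yeast strain RE007, carrying one chromosomally integrated HIV-1 vpr copy, was seeded at OD 0.01 in PMG+AL medium with 23 nL pinned compound. After 24 h at 30 °C and 99% humidity, viability was read by BacTiter-Glo luminescence.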
* marks the source's active call; other numbers are inactive results; ? = inconclusive; · = not tested or not shown; [ ] = dose if it differs, or a comment. This is a sample that favours compounds with a hit; in the whole collection about 9.5% have one here. Unless noted, calls come from the whole dose curve. Potency is the fitted concentration of half-maximal effect.

SMILES	NS1 function inh	Pf growth 96h	Pf growth 48h	SARS PLpro yeast	RE007 growth inh
CC(C)C(NC(=O)c1c(F)cccc1F)C(=O)NCCc1ccc(S(N)(=O)=O)cc1 (stereo not drawn)	-3%	33%	0%	1%	-11%
COc1ccc(N/N=C(/Oc2ccc([N+](=O)[O-])cc2)C(C)=O)cc1	3%	12µM*	?	5%	9%
CCC(C)(C)NC(=O)C(c1ccc(OC)cc1)N(C(=O)CCC(=O)Nc1cc(C)on1)c1ccccc1F (stereo not drawn)	23%	?	?	3%	3%
CN(C)S(=O)(=O)c1ccc(NC(=O)Cc2ccc(S(=O)(=O)N3CCOCC3)s2)cc1	·	9.3µM*	?	-9%	-8%
CC(C)Cn1c(SCC(=O)N2CCN(S(=O)(=O)c3ccccc3)CC2)nc2ccccc21	-14%	·	3.3µM*	2%	-8%
Cc1ccc(NC2CCCN(C(=O)CN3C(=O)c4ccccc4C3=O)C2)cc1C (stereo not drawn)	-5%	15µM*	?	-5%	-12%
COc1ccccc1NC(=O)c1ccccc1NC(=O)c1cccs1	1%	?	2%	-2%	1%
CSc1cccc(CNC(=O)C2CCC(=O)N(CCc3ccccc3)C2)c1 (stereo not drawn)	·	·	·	·	-4%
CC(=O)ON=C1C=CC(=C(C#N)c2ccccc2)C=C1	·	·	·	·	4µM*
CC[C@]12c3[nH]c4ccc(OC)cc4c3CCN1C(=O)C(CC(=O)NCc1ccc(OC)c(OC)c1)C[C@@H]2C(=O)N1CCN(C(=O)C2CC2)CC1 (stereo partly drawn)	·	·	·	2%	-5%
COc1ccc(C(=O)N2CCCC(Nc3ccc(F)cc3)C2)cc1F (stereo not drawn)	-8%	10µM*	24%	-6%	3%
CCOC(=O)/C(=C\C=C\c1ccccc1)NC(=O)c1ccccc1	-16%	-8%	21%	9%	22%
CC1CCN(CCOCCOc2ccccc2-c2ccccc2)CC1	-15%	21%	?	-7%	-1%
CCN(CC)S(=O)(=O)c1cccc(NC(=O)C2SC(=Nc3ccc(C)cc3C)C(C(=O)NCC3CCCO3)=C2N)c1 (stereo not drawn)	?	·	9.3µM*	-1%	6%
CCOC(=O)C1=C(C)NC2=C(C(=O)CCC2)C1c1coc2ccccc2c1=O (stereo not drawn)	?	12µM*	·	-14%	2%
CCn1c(SCC(=O)NC2CCCCC2)nc2ccccc2c1=O	-2%	12µM*	52%	-2%	-11%
Cc1ccc(C(=O)c2cnc3cc4c(cc3c2S(=O)(=O)c2ccccc2)OCCO4)cc1	?	?	3.3µM*	-8%	-13%
Cc1cc(C)c[n+](C2=C([O-])c3ccccc3C(=O)/C2=N\S(=O)(=O)c2cccs2)c1	2%	?	1.9µM*	2%	-9%
Cc1cccc(NC(=O)CSCc2nc3c(nnn3Cc3ccc(F)cc3)c(=O)[nH]2)c1C	-1%	-29%	5%	-1%	0%
Cn1nc(C(=O)OCC(=O)Nc2cccc(S(=O)(=O)N3CCCC3)c2)c2ccccc2c1=O	-33%	-12%	12µM*	1%	27%
COc1ccc2[nH]c3c(c2c1)CCN1C(=O)N([C@@H](C)C(=O)NCCc2ccc(OC)c(OC)c2)C(=O)[C@]31C	-21%	10µM*	?	4%	1%
Cc1cc(Nc2ccc3c(c2)OCCO3)n2nc(C)nc2n1	2%	105%	·	-3%	6%
COC(=O)c1ccc(Cn2cnc3ccccc3c2=O)cc1	-6%	?	4%	9%	14%
CCN(Cc1ccccc1)c1ccccc1	·	·	·	·	-1%
CC(C)(C)c1nn(-c2ccccc2)c2[nH]c(=O)c(CNCc3ccco3)cc12	-8%	?	?	-14%	13%
SMILES	NS1 function inh	Pf growth 96h	Pf growth 48h	SARS PLpro yeast	RE007 growth inh
CCC(c1nnnn1Cc1ccc2c(c1)OCO2)N1CCN(c2ccccc2)CC1 (stereo not drawn)	-50%	21%	12µM*	-7%	1%
O=C(O)Cn1nc(-c2ccccc2)ccc1=O	21%	3.3µM*	-17%	4%	49%
Cc1nc(C)c(C(=O)N2CCCC(C(=O)c3cc(F)ccc3F)C2)s1 (stereo not drawn)	15%	5.9µM*	25%	15%	7%
CC(C)[C@@H]1NC(=O)c2cc([N+](=O)[O-])cc(I)c2NCC[C@@H](C(N)=O)NC(=O)[C@H](CO)NC1=O	-23%	-13%	0%	2%	·
CCCOc1ccc2[nH]cc(C(=O)O)c(=O)c2c1	-9%	15µM*	9%	-4%	-3%
CC(=O)Nc1cc(=O)c2cccnc2[nH]1	·	·	·	·	-12%
CCOC(=O)C1CCCN(S(=O)(=O)c2cc(Br)cc3c2N(C(C)=O)CC3)C1 (stereo not drawn)	-28%	?	3.7µM*	-2%	7%
CS(=O)(=O)N1CCN(c2ccccc2NC(=O)c2ccc(Br)o2)CC1	-30%	37%	12%	0%	3%
CCOC(=O)/C(C#N)=C/Nc1ccccc1NS(=O)(=O)c1ccc(C)c(C)c1	0%	2.9µM*	?	-1%	-1%
Cc1ccc2c(c1)C1CN(C)CCC1N2S(=O)(=O)c1ccccc1F (stereo not drawn)	·	?	?	4%	-17%
CCNCC(=O)N1c2ccccc2CCc2ccc(NC(=O)OCC)cc21	0%	-28%	10µM*	1%	4%
COCCCn1c(SCC(=O)N2CCc3ccccc32)nnc1-c1ccoc1C	5%	·	·	·	-3%
CC1(C)Cc2cccc(OCC(=O)Nc3cc(S(C)(=O)=O)ccc3Cl)c2O1	·	?	?	4%	-23%
CC(C)NC(=O)COc1coc(CN2CCN(c3ccccc3)CC2)cc1=O	-1%	?	9%	-8%	6%
Cc1nn(-c2ccccc2)c2nc(N)c(C#N)c(-c3ccc(F)cc3)c12	-29%	?	12µM*	-1%	-21%
CCNC(=O)C1CCCN(C(=O)c2cccc(Cl)c2)CC1 (stereo not drawn)	·	·	·	·	-6%
COc1ccc2cc3cc(C(=O)NCCN4CCc5ccccc5C4)oc3nc2c1	-43%	?	3.3µM*	-14%	?
COc1ccccc1N(C(=O)c1snc(C(N)=O)c1N)C(C(=O)NC1CCCC1)c1ccc2ncccc2c1 (stereo not drawn)	3%	15%	?	-1%	0%
O=C(Cn1nc(-c2ccc(Cl)cc2)ccc1=O)N1CCN(c2ccccc2)CC1	7%	?	4%	-15%	6%
Cc1ccc(C)c(N2C(=O)c3ccc(C(=O)Nc4ccccn4)cc3C2=O)c1	·	·	·	·	1%
Cc1ccc(S(=O)(=O)N2CCC(=O)N(C(COCc3cccc(Cl)c3)C(C)C)CC2)cc1 (stereo not drawn)	-8%	10µM*	15µM*	-9%	-1%
CCCCNC(=S)N/N=C/C1=CCC2CC1C2(C)C (stereo not drawn)	-34%	12µM*	9.3µM*	-26%	-18%
Cc1ccc(C(=O)NNC(=O)C(NC(=O)c2cccc(C)c2)C(C)C)cc1 (stereo not drawn)	·	-27%	?	-5%	0%
